The source of these data is PubChem BioAssay AID485273 (Sanford-Burnham Center for Chemical Genomics, 2010).

About 1,500 (0.45%) of roughly 330,000 compounds were called active. For the sample, actives were picked, then their nearest neighbours and some compounds at random. A number with no mark means an inactive call. No stated cut-off is given here; in the data, active means inhibition above about 45% (passing the limit was not always enough); inconclusive means no clear call, values can overlap the other calls.

Chain of Ubiquitin-conjugating enzyme E2 N (Homo sapiens) (P61088 whole entry, looked up): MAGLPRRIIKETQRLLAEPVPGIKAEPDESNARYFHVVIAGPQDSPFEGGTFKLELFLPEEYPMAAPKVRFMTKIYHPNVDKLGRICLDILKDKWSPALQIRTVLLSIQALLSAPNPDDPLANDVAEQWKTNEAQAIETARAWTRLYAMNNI

The test addresses Ubiquitin-conjugating enzyme E2 N (Homo sapiens) (UniProt P61088). Briefly: blockers of UBC13 ubiquitin chain synthesis – biochemical, TR-FRET, uHTS, primary screen (AID 485273). The following applies: UBC13 polyubiquitin chain formation, at 20 µM, stronger effect = higher value. A general note: Time-resolved FRET reads energy transfer from a long-lived donor to a nearby acceptor.
In general, inhibition refers to the relative decrease from the control value, in per cent. Consider `Cc1nnc(SC(C)C(=O)Nc2ccc(S(=O)(=O)NC3CCCCC3)cc2)s1` (centres undefined), for which the inhibition is -0.1%.
To `COCCn1c(SCC(=O)Nc2ccccc2F)nc2c(c1=O)SCC2` belongs -6.9%; to `CCCOc1ccc(Cl)cc1Nc1nc(NCCO)nc(N2CCCC2)n1`, 60.4% (active).
Regarding `Cc1ccccc1CCNC(=O)C1CCC(=O)N(Cc2ccc(Cl)cc2)C1` (centres undefined), the inhibition was 1.4%.
In the case of `COc1cccc(CNS(=O)(=O)c2cc3c(cc2C)n(C)c(=O)c(=O)n3C)c1`, the inhibition is 20%.
To `Cc1ccc(N2C(=O)N3[C@@H]4c5ccccc5OC[C@@H]4[C@@H](c4ccccc4)[C@@]3(C)C2=O)cc1` belongs 6.8%; to `O=C(COc1ccc2ccc(=O)oc2c1)NCC(O)c1ccccc1` (centres undefined), 4.2%; to `CCCC1C(=O)N2C(N(C)C)=Nc3ccc(C)cc3N2C1=O` (centres undefined), -21%.
Next, `Cc1ccc(Oc2cc(NC(=O)CCCn3nc(C)c([N+](=O)[O-])c3C)cc([N+](=O)[O-])c2)cc1`: -3.8%; `CCCCCCCCCCOC(=O)Cn1c(COc2cccc(OC)c2)[n+](C)c2ccccc21`: 58.1% (active); `CCn1ncc(CNC(=O)C2(C)CC2(Br)Br)c1C` (centres undefined): -4.3%.
Next, `Cc1cccc(CNS(=O)(=O)c2ccc(-c3cnc(C4CC4)o3)cc2)c1`: -0.4%.
Take `COc1ccccc1C(=O)N(C1=NC(C)CS1)c1ccc(Cl)cc1` (centres undefined): the inhibition is 1.5%.
Next, `O=C(NCC(=O)N(c1ccccc1)C(C(=O)NCC1CCCO1)c1ccccc1)c1cccs1` (centres undefined): -2.5%.
Next, `O=c1c2c(nc3n1CCCCC3)sc1c(O)cccc12`: 80% (active).
Next, `CC(=O)c1ccc(S(=O)(=O)Nc2ccc(C(=O)NCC(c3ccccc3)N(C)C)cc2)cc1` (centres undefined): 1.5%; `CCN(CC)C(=O)N(CC)Cc1ccccc1`: 6.4%; `Oc1ccccc1-c1cc(-c2ccc(Cl)cc2)n[nH]1`: 14.2%.
In the case of `Cc1nc(N2CCN(c3ccccn3)CC2)c2c(C)c(C(=O)Nc3ccc(F)cc3)sc2n1`, the inhibition is 47.4% (active).
To `CCOC(=O)c1ccccc1NC(=O)COC(=O)C(Cc1c[nH]c2ccccc12)NC(C)=O` (centres undefined) belongs 3.4%; to `CC(=O)Nc1ccc(NC(=O)c2sc3nc4c(c(-c5ccc(C)cc5)c3c2N)CCC4)cc1`, 54% (active); to `O=C(NCc1ccco1)c1ccc(NS(=O)(=O)c2cccc([N+](=O)[O-])c2)cc1`, -4.6%.
As to `CN(C(=O)COC(=O)c1cc(=O)[nH]c2ccccc12)C1CCCCC1`, the inhibition is 5.6%.
Next, `COc1ccc2sc(-c3ccc(S(C)(=O)=O)cc3)c(C#Cc3cncn3C)c2c1`: 47.1% (active); `CCCC[C@@H]1CN=C(N)N1CCc1cccc(F)c1`: 13.5%; `O=C(NCC(c1cccs1)N1CCOCC1)c1cc(-c2ccccn2)nc2ccccc12` (centres undefined): 1.9%.
To `Cn1c(CCC(=O)OCC(=O)NCc2ccccc2Cl)nc(=O)c2ccccc21` belongs 2.8%; to `O=C(Nc1ccccc1N1CCOCC1)c1ccc(OCc2cscn2)cc1`, 0.6%; to `CCOC(=O)c1[nH]cnc1C(=O)Nc1ccccc1C`, -4.7%.
For the compound `O=C(O)CCn1c(SCc2cc(=O)n3ccccc3n2)nc2ccsc2c1=O`, the inhibition was -6.3%.
Next, `C#CCOCCOCCOCCNc1nc(N2CCN(C(=O)C(Cc3ccc(O)cc3)n3cc(C(N)CC(C)C)nn3)CC2)nc(N2CCN(C(=O)C(Cc3ccc(O)cc3)n3cc(C(N)C(C)CC)nn3)CC2)n1` (centres undefined): 45.5% (active); `C#CCOCCOCCOCCNc1nc(N2CCN(C(=O)[C@H](C(C)C)n3cc(CCO)nn3)CC2)nc(N2CCN(C(=O)[C@H]([C@@H](C)CC)n3cc(CCCN=C(N)N)nn3)CC2)n1`: 19.7%.
Next, `CCOC(=O)[C@@H]1[C@H]2COc3cc(OC)ccc3[C@H]2N2C(=O)N(c3ccc(F)cc3)C(=O)[C@]12C`: 53.6% (active); `CCC1CCC/C1=N\NC(=O)c1ccc(Cl)cc1` (centres undefined): 6.6%; `CNc1nc(Nc2ccc(C)c(Cl)c2)nc(N)c1[N+](=O)[O-]`: 9.3%.
Next, `COCCNC(=O)C(c1ccc(C)o1)N(Cc1cccs1)C(=O)c1snc(C(N)=O)c1N` (centres undefined): 4.7%; `CCCCOCCCNC(=O)c1ccccc1OCC`: 1.4%.
Consider `C#CCOCCOCCOCCNc1nc(N2CCN(C(=O)[C@H](CCCN=C(N)N)n3cc(C(N)[C@@H](C)CC)nn3)CC2)nc(N2CCN(C(=O)[C@H](CO)n3cc([C@@H](N)C(C)C)nn3)CC2)n1` (some centres undefined), for which the inhibition is 33.1%.
With `Cc1c(C(=O)N2CCN(c3ccc(F)cc3)CC2)oc2c1C(=O)CCC2`, the inhibition is 3.2%.
To `COc1cc2c(cc1OC)CN(C(C)C(=O)Nc1cccc(S(=O)(=O)N3CCOCC3)c1)CC2` (centres undefined) belongs -1.1%; to `CCC(C(=O)NC1CCCC1)N(C(=O)c1snc(C(N)=O)c1N)c1ccc2c(c1)OCCO2` (centres undefined), 86.7% (active); to `O=C(NNC(=S)Nc1ccccc1)c1cccc(S(=O)(=O)N2CCOCC2)c1`, -21.6%.
Consider `FC(F)Oc1ccccc1C1CC(c2ccc(Br)s2)Nc2ncnn21` (centres undefined), for which the inhibition was -2.2%.
To `CC(C)(C)NC(=O)C(c1ccc(Cl)cc1)N(CCO)C(=O)c1snc(C(N)=O)c1N` (centres undefined) belongs 5.2%; to `CCN1C(=NCC(C)C)N[C@@H](CCc2ccccc2)[C@H](C(=O)NCC(C)C)[C@H]1C`, 15.8%.
To `OCCCNc1nccc(-c2cc(Nc3cccc(Cl)c3)ncn2)n1` belongs 35.7%.
Turning to `CC(=O)c1ccc(OCCN2CCOCC2)cc1`, the inhibition was -16.1%.
Next, `CCOc1ccc(Nc2nc(Cc3nnc(SCC(=O)c4ccc(C)cc4)o3)cs2)cc1`: 1.3%.
To `OC(CNCCc1ccc(Cl)cc1Cl)COc1ccccc1` (centres undefined) belongs 23%; to `OCCNc1nc(Nc2ccc(Cl)c(Cl)c2)nc2ccccc12`, 68.2% (active); to `COc1cc(/C=N/NC(=O)CNC(=O)c2ccncc2)ccc1OC(C)=O`, -6.5%.
Next, `CN(C)CCNC(=O)/C(=C/c1cccc([N+](=O)[O-])c1)NC(=O)c1ccccc1`: 11.7%; `COC(=O)C(C)Oc1ccc2c(-c3cccc([N+](=O)[O-])c3)cc(=O)oc2c1` (centres undefined): -16.8%.
Consider `FC(F)(F)c1cccc(Nc2ncnc3ccccc23)c1`, for which the inhibition was 11.1%.
Next, `CC(C)OCCCNC(=O)CN1C(=O)/C(=C/c2ccccc2F)Oc2ccccc21`: 1%; `COc1cccc(OC)c1C(=O)Nc1ccc2c(c1)n(C)c(=O)n2C`: 1.6%; `CCCN(C(=O)CSc1nnc(N)s1)c1c(N)n(Cc2ccccc2)c(=O)[nH]c1=O`: 0.1%.
Consider `COc1ccccc1-c1sc2ccccc2c1C#CC1(O)CCCCC1`, for which the inhibition was -2.3%.
Next, `Cc1ccc(NC(=O)c2sc3nc(N)c(C#N)cc3c2N)cc1`: 1%; `NC[C@H](Cc1ccccc1)NCCc1cc(C(F)(F)F)cc(C(F)(F)F)c1`: 65.5% (active).
Next, `Cc1ccc2c(C)c(C(=O)N3CCC(N4CCC(C(=O)NC5CC5)CC4)CC3)oc2c1`: -16.4%; `CC(C)(C)c1nnc(N/N=C/c2ccc(O)cc2)n(N)c1=O`: -10.3%; `O=C(NCc1csc(-c2cccs2)n1)C1CC1`: -1.3%.
For `CC(=O)Nc1cccc(NC(=O)c2ccc3c(c2)CCN3S(C)(=O)=O)c1`, the inhibition was -2.7%.
Next, `Cn1c(SCC(=O)c2ccccc2)ncc(C(=O)Nc2ccc(F)cc2)c1=O`: 36.4%; `Cc1cccc(-n2cnc(C(=O)NNC(=S)Nc3ccccc3)c2)n1`: 84.4% (active).
For the compound `Cc1ccc(Nc2nc(N)nc(CN3CCN(Cc4ccccc4)CC3)n2)cc1Cl`, the inhibition was 8.9%.
For `CN(C)/C=C/c1c(C#N)c(=O)ncn1Cc1ccccc1`, the inhibition was -4.7%.
With `O=C(CSc1n[nH]c(-c2cccnc2)n1)Nc1ccnc2ccccc12`, the inhibition is 21.1%.
For the compound `Cc1cc(C)nc(N2C(=O)CC(Cc3ccccc3)C2=O)n1` (centres undefined), the inhibition is -12.4%.
Next, `CCn1ccnc1CN1CCCC(C(=O)c2ccc3c4c(cccc24)CC3)C1` (centres undefined): 19.1%; `c1ccc(-n2nnnc2-c2cccnc2)cc1`: 16.1%.
On to `CC(=O)N1CCC(N(C(=O)Nc2ccc(Cl)cc2)C(C)C)CC1`, for which the inhibition is -2.5%.
In the case of `C=CCn1c(SCc2ccc(Cl)c(Cl)c2)nnc1C(CO)NC(=O)c1ccc(OC)cc1` (centres undefined), the inhibition is 15.9%.
Take `CN(C)CCCN(C(=O)c1ccc(S(=O)(=O)N2CCCCCC2)cc1)c1nc2cc3c(cc2s1)OCCO3`: the inhibition was 85.8% (active).
Turning to `CC(NCc1nc2ccccc2n1C)C12CC3CC(CC(C3)C1)C2` (centres undefined), the inhibition is 22.8%.
`COc1ccc(CNS(=O)(=O)c2ccc(NC(=O)N3CCCCC3)cc2)cc1`: the inhibition is -9.2%.
On to `CC1(C)CC(=O)C(C2=NC(C)(C)Cc3ccccc32)=C(O)C1`, for which the inhibition is -11%.
As to `C#CCOCCOCCOCCNc1nc(N2CCN(C(=O)CCCCCCCCCCNC(=O)Cn3cc(CCCCCN)nn3)CC2)nc(N2CCN(C(=O)CCCCCCCCCCNC(=O)[C@H](CO)n3cc(CCCSC)nn3)CC2)n1`, the inhibition was 128% (active).
For `CCNC(=O)CCc1nc(-c2ccc(C)cc2)no1`, the inhibition was 0.3%.
To `C#CCOCCOCCOCCNc1nc(N2CCN(C(=O)Cn3cc(CCCCN)nn3)CC2)nc(N2CCN(C(=O)[C@H](CCCCN)n3cc(CCC(=O)O)nn3)CC2)n1` belongs 3.6%; to `CCOC(=O)c1ccc(NC(=O)CCn2c(=O)oc3ccccc32)cc1`, 4.5%; to `O=C(CCn1c(=O)oc2ccccc21)Nc1ccon1`, -0.5%.
Next, `CNc1nccc(-c2ccc(Cl)cc2)c1C#N`: 9.5%.
Next, `CCc1c(C)nc(SCC(=O)NC2CCCC2)[nH]c1=O`: -1.8%.
Regarding `CCOC(=O)C1=C(c2ccccc2)O/C(=C(/C(=O)OC)C(F)(F)F)S1`, the inhibition is 46.8% (active).
Next, `c1ccc(-c2ccccc2OCCN2CCCCC2)cc1`: 5.8%.
Next, `Cc1ccccc1CN1C(=O)c2ccccc2Sc2ccc(C(=O)NCCCN3CCOCC3)cc21`: 15.4%.
Take `CCN(CC)CCNC(=O)c1ccc(NC(=O)c2cc(-c3ccncc3)nc3ccccc23)cc1`: the inhibition was 89.7% (active).
Next, `CCCN1CCN(C(=O)CCCNC(=O)c2ccc(Cl)cc2)CC1`: -6.8%; `O=C(COC(=O)/C=C/c1nc2ccccc2s1)Nc1ccccc1Oc1ccccc1`: -4.1%.
For the compound `COc1ccccc1-c1sc2ccccc2c1-c1ccc(C(C)=O)cc1`, the inhibition was 47.4% (active).
`C#CCOCCOCCOCCNc1nc(N2CCN(C(=O)C([C@@H](C)O)n3cc([C@@H](N)CCCCN)nn3)CC2)nc(N2CCN(C(=O)[C@H](CCCCN)n3cc(CN)nn3)CC2)n1` (some centres undefined): the inhibition was 107% (active).
Next, `COc1cc(C(C(=O)NC2CCCC2)N(Cc2ccccc2)C(=O)c2snc(C(N)=O)c2N)ccc1O` (centres undefined): 13.8%.
